From PubChem
Epigenetic reg = Quantitative High-Throughput Screen for Regulators of Epigenetic Control. 280,000 compounds, 0.2% hits. murine LDR cells, GFP reporter derepression, 30 h. Potency, µM (highest dose often 53.9 µM), without a hit: at the highest dose GFP activation, actives largely listed as activators. AID 1865, 2009; further: % of control where 0% means no effect; nearly all actives have a fitted effect of over 60% in size
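Reporter derepression read as number of fluorescent GFP-positive objects, 20-120 um in size, counted by laser-scanning cytometer. Mouse LDR line with an epigenetically silenced CMV-GFP locus; compound incubation 30 h, 37 C.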
PINK1 modulator = A Quantitative High throughput Screen to Identify Chemical Modulators of PINK1 Expression. Potency, µM (doses to about 76.6 µM), for inactives: at the top dose activation (PINK1 increase), hits mostly activators. AID 624263, 2012. PINK1 immunofluorescence, high-content cytometry, 24 h. 410,000 compounds, 0.2% hits; active means well fitted activation curve with a large enough effect; inconclusive means small, poorly fitted or top-dose-only effect; cell line not stated here; further: % of control where 0% means no effect; nearly all actives have a fitted effect of over 65% in size
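Decision-based qHTS: stable cells, 24 h exposure to five compound concentrations, CCCP as control. Fixed cells stained for PINK1 plus nuclear, mitochondrial and cell markers, cytometer read.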
Vif-A3G inh = qHTS for Inhibitors of Vif-A3G Interactions: qHTS. DNA dC->dU-editing enzyme APOBEC-3G (Homo sapiens), Q9HC16. HeLa A3G-eYFP + Vif (tagged APOBEC3G with the HIV-1 protein that degrades it), YFP fluorescence, overnight. Potency, µM (titrated, usually from 46.1 µM), for inactives: at the top dose activity, negative = active, hits mostly inhibitors. 410,000 compounds, 0.076% hits; further: on the % scale 0 is the no-effect control and ±100 the full control effect; nearly all actives have a fitted effect of over 60% in size
Target sequence (Q9HC16 whole entry, looked up): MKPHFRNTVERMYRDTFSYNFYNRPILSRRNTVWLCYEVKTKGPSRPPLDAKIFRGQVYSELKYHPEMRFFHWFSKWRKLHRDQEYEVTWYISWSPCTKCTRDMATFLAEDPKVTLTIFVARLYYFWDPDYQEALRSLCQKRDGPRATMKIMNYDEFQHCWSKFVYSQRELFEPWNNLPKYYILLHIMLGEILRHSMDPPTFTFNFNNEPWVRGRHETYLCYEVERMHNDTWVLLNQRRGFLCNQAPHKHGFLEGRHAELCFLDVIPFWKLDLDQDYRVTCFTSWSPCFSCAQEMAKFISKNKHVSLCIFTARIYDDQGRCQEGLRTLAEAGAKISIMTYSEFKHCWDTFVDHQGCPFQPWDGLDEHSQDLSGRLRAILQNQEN
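HeLa cells stably expressing Vif and C-terminally eYFP-tagged A3G, seeded overnight at 37 deg C, then exposed to compound by pintool overnight at 37 deg C. Rise in yellow fluorescence (Ex 488/Em 500-530, Acumen) marks blocked Vif-driven A3G degradation.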
Vif-A3F inh = qHTS for Inhibitors of Vif-A3F Interactions: qHTS; Potency, µM (titrated, usually from 46.1 µM), for the others: at the top dose activity, negative = active; HeLa A3F-eYFP + Vif (tagged APOBEC3F with the HIV-1 protein that degrades it), YFP fluorescence increase; 390,000 compounds, 0.2% hits; further: % of control where 0% means no effect; nearly all actives have a fitted effect of over 65% in size
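HeLa cells stably expressing Vif plus C-terminally eYFP-tagged A3F were seeded, incubated overnight at 37 deg C, dosed with compound, incubated overnight again at 37 deg C. Yellow fluorescence (Ex 488/Em 500-530) reported blocked Vif-mediated A3F-eYFP degradation.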
* = called active by the depositor; i = inactive; ? = inconclusive; . = no result shown; [ ] = dose if it differs, or a comment. A selection: hits, their analogues and other compounds. The true share with any hit is near 0.52%. Unless noted, the call rests on the fitted dose curve; in most records, active means well fitted curve in the direction sought with a large enough effect; inconclusive means small, poorly fitted or top-dose-only effect, or another doubt; inactive means no such curve, though single readings can be large; an effect the other way counts as inactive or inconclusive. Potency means the concentration at half of the fitted maximal effect.

SMILES	Epigenetic reg	PINK1 modulator	Vif-A3G inh	Vif-A3F inh
COc1cc(C(=O)NCC(=O)N2CCN(S(=O)(=O)c3cc(C)ccc3C)CC2)cc(OC)c1OC	.	2%	6.3µM*	-15%
O=C(C(=O)N1CCCCCC1)c1c[nH]c2ccccc12	.	-2%	0%	-2%
CCCCCCc1cc2cc(-c3nnc(-c4cc(OC)c(OC)c(OC)c4)o3)c(=O)oc2cc1O	4%	?	?	?
C=CCSc1nnc(C)c(/C=C/Nc2ccc(Cl)cc2)n1	?	3%	?	25µM*
CCC1(C2CCN(C(=O)c3coc4c3C(=O)CCC4)CC2)NC(=O)N(CCc2scnc2C)C1=O (stereo unspecified)	.	1%	.	.
COc1ccc(Nc2ncc3nc(-c4cccs4)c(=O)n(Cc4cccc(OC)c4)c3n2)cc1	.	2.5µM*	.	.
CCn1c2ccccc2c2cc(NC(=O)c3cc(C)on3)ccc21	-1%	2%	-18%	1%
COc1ccccc1-c1ccnc(-n2ncc(C(=O)NCC3(N4CCOCC4)CCCC3)c2C)n1	.	1%	.	.
Cc1nc2c3cc(F)ccc3n(Cc3ccccc3)c2s1	0%	6%	6.3µM*	-28%
COc1ccc2c(Cl)c(C(=O)N/N=C/c3ccc4c(c3)OCO4)sc2c1	7%	2%	-27%	?
CCOC(=O)C1=C(Cc2ccc(Cl)cc2)C(=O)c2ccccc2C1=O	8%	?	?	28µM*
CC[n+]1ccccc1/C=C/c1ccc(N(C)C)cc1	16µM*	?	?	22µM*
COc1ccc(-n2c(CNC(=O)c3ccc(OC)cc3OC)nnc2SC)cc1	.	-1%	.	.
OCCCn1c(C2CCCN2c2nc(-c3ccc(F)cc3)cs2)nc2cc(Cl)c(N3CCCCC3)cc21 (stereo unspecified)	.	1%	1%	25µM*
COc1ccc(C(=O)N/N=C/c2sc(N3CCOCC3)nc2-c2ccccc2)cc1OC	-3%	3%	-12%	4%
CC1CCN(c2ccc3c(c2)S(=O)(=O)c2cccc(C(=O)NCc4cccc(F)c4)c2C3=O)CC1	.	-1%	20µM*	?
CCOC(=O)c1c(NC(=O)c2ccn(CC)n2)sc2c1CCCC2	1%	10µM*	-2%	-9%
Fc1ccc(Br)cc1C1C=C(c2ccc(Br)s2)Nc2ncnn21 (stereo unspecified)	-1%	18%	?	22µM*
O=C(NCCc1nnc2n1CCN(Cc1ccsc1)CC2)c1ccc(F)cc1	.	1%	.	.
N#Cc1cccc(NC(=O)CSc2ccc3c4c(cccc24)C(=O)c2ccccc2-3)c1	5µM*	3%	2.8µM*	11µM*
COCC(=O)Nc1cc(C(=O)NC2CCCc3ccccc32)c2c(c1)nc(-c1ccncc1)n2C (stereo unspecified)	.	0%	.	.
COc1ccc(CN2CCC(n3cc(C(=O)N4CCCC4)nn3)CC2)c(OC)c1C	.	0%	.	.
COc1ccc2c(Cl)c(C(=O)N/N=C3\CCCC(=O)C3)sc2c1	11µM*	3%	2.8µM*	?
N#C/C(=C\c1ccc(Cl)cc1)c1nc2ccccc2[nH]1	5%	4%	-6%	-4%
Cc1c(CN2CCOc3c(O)cc(-c4nc5ccccc5s4)cc3C2)cnn1C	.	1%	.	.
SMILES	Epigenetic reg	PINK1 modulator	Vif-A3G inh	Vif-A3F inh
Cc1cc(N2CCN(c3ccc(C(F)(F)F)cc3[N+](=O)[O-])CC2)c2ccccc2n1	.	23%	6%	-26%
CCN1CCC(N[C@H]2C[C@@H](C(=O)NC)N(Cc3cccc4ccccc34)C2)CC1	.	0%	.	.
CCOC(=O)c1ccc(N=Nc2c(C)c(C#N)c(O)[nH]c2=O)cc1	6%	15%	-11%	10µM*
CCOC(=O)c1cccc(NC(=O)N2CC=C(c3c[nH]c4ccccc34)CC2)c1	?	1%	?	5µM*
Cc1ccc(NC(C(=O)c2ccccc2)c2ccccc2)cc1 (stereo unspecified)	.	35µM*	-7%	-4%
Cc1cc(NC(=O)CSc2nc3c(C)ccc(C)c3cc2C#N)no1	.	1%	-12%	?
COc1cc(CNc2cccc3[nH]c(C(F)(F)F)nc23)cc(OC)c1	.	32µM*	-17%	-10%
CC(=O)N/N=C/c1cc(C(C)(C)C)cc(/C=N/NC(C)=O)c1O	4%	8%	13µM*	22µM*
COc1ccc2oc(=O)c(-c3nc4ccccc4o3)cc2c1	0%	-2%	?	13µM*
Cc1cc2nc(/C(C#N)=C\c3ccc(-c4ccccc4C(=O)O)o3)[nH]c2cc1C	.	2%	8%	-319%
Cc1ccc(N2C(=O)c3cccc4c(N)ccc(c34)C2=O)c2cccnc12	4µM*	40µM*	8%	?
COc1ccc(NC(=O)c2ccc(NC(=O)C(C)C)cc2)c([N+](=O)[O-])c1	14µM*	?	-9%	10µM*
CC(C)(C)c1ccc(S(=O)(=O)N[C@H]2CC[C@@H](n3cc(C(=O)N4CCCC4)nn3)CC2)cc1	.	0%	.	.
COc1ccc(NCc2cc3cc4c(cc3n(CC(=O)Nc3cc(C)ccc3C)c2=O)OCCO4)cc1	11%	10%	?	13µM*
C=CCN1C(=O)/C(=C/c2ccc(OC(C)=O)c(OCC)c2[N+](=O)[O-])SC1=S	-3%	4.5µM*	-1%	?
COc1ccc2nc(NC(=S)NC(=O)c3ccco3)sc2c1	0%	-2%	0%	10µM*
Cc1cccc(-c2cnc(C)nc2C2CCCN(C(=O)c3cccc(Cn4cccn4)c3)C2)c1 (stereo unspecified)	.	1%	.	.
CCCOc1ccc(C2C(C(=O)c3cc4ccccc4o3)=C(O)C(=O)N2c2cc(C)on2)cc1 (stereo unspecified)	.	25µM*	1%	-11%
COc1ccc(NC(=O)c2c(NC(=O)CNCc3ccco3)sc3c2CCC3)cc1	25µM*	6%	-7%	-4%
Cc1ccc(/C=C/C(=O)N2CCc3ccccc32)o1	1%	1%	-41%	8%
COc1ccc(NC(=O)CSc2nc(-c3cccs3)cc(C(F)(F)F)c2C#N)cc1	?	7%	-9%	?
COc1cccc(CNC(=O)c2c(OC)cc(=O)n3c2CCN(C(=O)c2ccoc2C)CC3)c1	.	0%	.	.
COc1ccc(C=NNc2ccc([N+](=O)[O-])cc2S(=O)(=O)Nc2ccccc2C(=O)O)cc1OC	.	-1%	3%	3%
COc1ccc(/C=C/c2sc3ccccc3[n+]2CCCCI)cc1OC	.	0%	-9%	.
COc1ccccc1NS(=O)(=O)c1cc([N+](=O)[O-])ccc1N/N=C/c1c[nH]c2ccccc12	?	17%	11µM*	11µM*
